Test results reported in PubChem BioAssay AID1159580 (chemical genetic matrix, 2015).
The campaign covered roughly 5,500 compounds. About 2,000 (36%) were called active. Not shown: some 18% with an inconclusive outcome. Rule as the data show it: active = normalized growth mostly below about 0.91 (no sharp cut-off); inconclusive = no clear call, values can overlap the other calls; inactive = mostly above about 0.92. The list shows a part of the results.

Assay: chemical genetic growth profiling, strain panel (AID 1159580);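 also: tested at 20 µM; growth read once vehicle control cultures reached saturation at 30 °C; 1 = growth at the plate median or of vehicle wells; lower values mean less growth of the strain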
Conditions: S. cerevisiae deletion strains, growth OD
[1] = locus YAL013W, strain DEP1, hits give low values
[2] = locus YMR263W, strain SAP30, hits give low values
[3] = locus YPL055C, strain LGE1, hits give low values
[4] = locus YPL241C, strain CIN2, hits give low values
[5] = locus YDL101C, strain DUN1, hits give low values
[6] = locus YHR030C, strain SLT2, hits give low values

Measured: normalized growth

CC[C@H]1CN2CCc3cc(OC)c(OC)cc3[C@@H]2C[C@@H]1C[C@H]1NCCc2cc(OC)c(OC)cc21
inactive: [1] 1.01 | locus YAL040C, strain CLN3, hits give low values 0.999 | locus YCL061C, strain MRC1 (second series), hits give low values 0.995 | locus YDR363W, strain ESC2, hits give low values 0.999 | locus YER002W, strain NOP16, hits give low values 1 | locus YGR229C, strain SMI1, hits give low values 0.994 | [2] 1.01 | locus YMR307W, strain GAS1, hits give low values 1.01 | locus YNL128W, strain TEP1, hits give low values 0.999 | locus YNL175C, strain NOP13, hits give low values 1.03 | locus YNL197C, strain WHI3, hits give low values 1.02 | locus YNL224C, strain SQS1, hits give low values 1.02 | locus YOR083W, strain WHI5 (second series), hits give low values 1.02 | [3] 1.02 | [4] 1

O=C(Nc1ccccn1)c1cc(-c2ccccc2)c(C(F)(F)F)s1
active: [6] 0.816 | locus YLR113W, strain HOG1, hits give low values 0.77 | locus YPL256C, strain CLN2, hits give low values 0.806
inactive: locus YAR019C, strain CDC15, hits give low values 0.954 | locus YBL105C, strain PKC1, hits give low values 0.94 | locus YBR135W, strain CKS1, hits give low values 0.947 | locus YBR136W, strain MEC1, hits give low values 0.953 | locus YBR160W, strain CDC28, hits give low values 0.939 | locus YDL017W, strain CDC7, hits give low values 0.945 | locus YDL028C, strain MPS1, hits give low values 0.95 | [5] 0.944 | locus YDL108W, strain KIN28, hits give low values 0.962 | locus YDL132W, strain cdc53, hits give low values 0.942 | locus YDL214C, strain PRR2, hits give low values 0.897 | locus YDR052C, strain DBF4, hits give low values 0.955 | locus YDR054C, strain cdc34, hits give low values 0.947 | locus YDR226W, strain ADK1, hits give low values 0.965 | locus YDR477W, strain SNF1, hits give low values 0.969 | locus YER123W, strain YCK3, hits give low values 0.967 | locus YER133W, strain GLC7, hits give low values 0.961 | locus YFL009W, strain cdc4, hits give low values 0.955 | locus YFL029C, strain CAK1, hits give low values 0.939 | locus YFR003C, strain YPI1, hits give low values 0.95 | locus YFR019W, strain FAB1, hits give low values 0.953 | locus YFR028C, strain CDC14, hits give low values 0.959 | locus YGR040W, strain KSS1, hits give low values 0.96 | locus YGR052W, strain FMP48, hits give low values 0.971 | locus YGR092W, strain DBF2, hits give low values 0.902 | locus YHR079C, strain IRE1, hits give low values 0.877 | locus YHR082C, strain KSP1, hits give low values 0.918 | locus YHR205W, strain SCH9, hits give low values 0.836 | locus YIL147C, strain SLN1, hits give low values 0.949 | locus YJL095W, strain BCK1, hits give low values 0.916 | locus YJL128C, strain PBS2, hits give low values 0.909 | locus YJL157C, strain FAR1, hits give low values 0.948 | locus YJR016C, strain ILV3, hits give low values 0.951 | locus YJR066W, strain TOR1 (second series), hits give low values 1 | locus YJR066W, strain TOR1, hits give low values 0.897 | locus YKL048C, strain ELM1, hits give low values 0.948 | locus YKL067W, strain YNK1, hits give low values 0.928 | locus YKL101W, strain HSL1, hits give low values 0.929 | locus YKL193C, strain SDS22, hits give low values 0.929 | locus YKL203C, strain TOR2, hits give low values 1.01 | locus YLR133W, strain CKI1, hits give low values 0.941 | locus YLR403W, strain SFP1, hits give low values 0.97 | locus YML070W, strain DAK1, hits give low values 0.924 | locus YMR001C, strain CDC5, hits give low values 0.921 | locus YMR205C, strain PFK2 (second series), hits give low values 0.934 | locus YMR277W, strain FCP1, hits give low values 0.928 | locus YNL006W, strain LST8, hits give low values 0.94 | locus YNL020C, strain ARK1, hits give low values 0.931 | locus YNL161W, strain CBK1, hits give low values 0.934 | locus YNL183C, strain NPR1, hits give low values 0.887 | locus YNL207W, strain RIO2, hits give low values 0.935 | locus YNL222W, strain SSU72, hits give low values 0.941 | locus YNL307C, strain MCK1 (second series), hits give low values 0.897 | locus YOL078W, strain AVO1, hits give low values 0.934 | locus YOL136C, strain PFK27, hits give low values 0.893 | locus YOR061W, strain CKA2, hits give low values 0.95 | locus YOR119C, strain RIO1, hits give low values 0.945 | locus YOR231W, strain MKK1, hits give low values 0.876 | locus YOR329C, strain SCD5, hits give low values 0.935 | locus YPL031C, strain PHO85, hits give low values 0.954 | locus YPL153C, strain RAD53, hits give low values 0.963 | locus YPL204W, strain HRR25, hits give low values 0.945 | locus YPL209C, strain IPL1, hits give low values 0.938 | locus YPR025C, strain CCL1, hits give low values 0.942 | locus YPR106W, strain ISR1, hits give low values 0.936 | locus YPR111W, strain DBF20, hits give low values 0.975 | strain NNK1, hits give low values 0.919 | strain TSCII, hits give low values 0.938

O=C(Nc1cc(C(F)(F)F)cc(C(F)(F)F)c1)C(Sc1ccccn1)c1ccccc1 (configuration not stated)
inactive: [1] 0.998 | locus YBR229C, strain ROT2, hits give low values 0.983 | [5] 0.987 | locus YDL134C, strain PPH21, hits give low values 0.979 | locus YDR150W, strain NUM1, hits give low values 1 | locus YEL061C, strain CIN8, hits give low values 0.988 | locus YGR078C, strain PAC10, hits give low values 0.989 | [6] 0.982 | locus YHR087W, strain rtc3, hits give low values 0.973 | locus YJR043C, strain POL32, hits give low values 0.995 | locus YJR075W, strain HOC1, hits give low values 1.01 | locus YLR039C, strain RIC1, hits give low values 0.944 | locus YLR058C, strain SHM2 (second series), hits give low values 0.978 | locus YLR085C, strain ARP6, hits give low values 1.02 | locus YLR262C, strain YPT6, hits give low values 0.962 | locus YML094W, strain GIM5, hits give low values 0.953 | locus YMR219W, strain ESC1, hits give low values 0.99 | [2] 1.03 | locus YNL153C, strain GIM3, hits give low values 1.01 | locus YNL298W, strain CLA4 (second series), hits give low values 1.01 | locus YNL322C, strain KRE1, hits give low values 0.991 | locus YNR030W, strain Alg12, hits give low values 0.997 | locus YOL006C, strain TOP1, hits give low values 0.997 | [3] 1.03 | [4] 0.98 | locus YPR135W, strain CTF4, hits give low values 0.959
